# Compound activity from PubChem BioAssay.
# Sampled rows, rich in hits. Any-hit rate of the full collection: about 19%.
# ELG1 DNA repair: qHTS screen for small molecules that inhibit ELG1-dependent DNA repair in human embryonic kidney (HEK293T) cells expressing luciferase-tagged ELG1 | HEK293T ELG1-luciferase reporter, luminescence, 16 h; DNA damage induced by 5-fluorouridine | Potency, µM (titrated, usually from 46.1 µM), without a hit: at the top dose activity change, negative = inhibition, hits mostly inhibitors | 2.3% of 330,000 active | AID 504467, 2011; also: potency is read from the fitted curve at half-maximal effect; nearly all actives have a fitted effect of over 55% in size
#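 Step one: seed 2,000 cells per well. Step two: pin-transfer compound or DMSO alongside 5-fluorouridine. Step three: incubate 16 hr, 37 °C, 5% CO2. Step four: add ONE-Glo, wait 30 min, read luminescence.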
# DT40 TDP1 no CPT: qHTS for Inhibitors of human tyrosyl-DNA phosphodiesterase 1 (TDP1): qHTS in cells in absence of CPT. Potency, µM (titrated, usually from 46.2 µM), for inactives: at the top dose activity change, negative = growth inhibition, hits mostly inhibitors. 15% of 420,000 active. DT40 Tdp1-/- hTDP1 cells, no CPT, ATP luminescence, 48 h. AID 686978, 2013; also: potency is read from the fitted curve at half-maximal effect; nearly all actives have a fitted effect of over 55% in size
#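 Chicken DT40 Tdp1-/- cells stably complemented with human TDP1 were seeded at 400 cells/well with DMSO in place of 20 nM camptothecin. After compound pinning, cells grew at least 48 hr at 37 °C; viability read by CellTiter-Glo luminescence.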
# HT1080-NT tox: qHTS for induction of synthetic lethality in tumor cells producing 2HG: qHTS for the HT-1080-NT fibrosarcoma cell line | Potency, µM (top dose mostly 46.1 µM), for the others: at the highest dose activity, negative = less viability, usual class: cytotoxic | HT-1080-NT fibrosarcoma viability, CellTiter-Glo ATP luminescence, 48 h | 1.6% of 360,000 active;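 also: NT is the 2HG producing partner of a matched IDH1 knockdown line; potency is read from the fitted curve at half-maximal effect; 0% = DMSO-treated cells and -100% = media-only wells without cells; nearly all actives have a fitted effect of over 55% in size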
#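 Viability by CellTiter-Glo luminescence after 48 h compound exposure at 37C of HT-1080-NT cells (750/well, RPMI, 5% FBS). % activity scaled between DMSO wells and medium-only wells, then curve-fitted and categorized by curve class.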
# HT1080 IDH1KD tx: qHTS for induction of synthetic lethality in tumor cells producing 2HG: qHTS for the HT-1080-IDH1KD cell line; HT-1080 IDH1 knockdown viability, ATP luminescence, 48 h; Potency, µM (series often up to 46.1 µM), without a hit: at the highest dose activity, negative = toxicity, most hits filed as cytotoxic; 2% of 360,000 active;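 also: potency is read from the fitted curve at half-maximal effect; 0% = DMSO wells and -100% = cell-free medium wells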
#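 Cytotoxicity counter-line: IDH1KD HT-1080, 48 h, CellTiter-Glo. Curves classed by r2, magnitude and activity.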
# DT40 TDP1 CPT: qHTS for Inhibitors of human tyrosyl-DNA phosphodiesterase 1 (TDP1): qHTS in cells in presence of CPT; chicken DT40 Tdp1-/-;hTDP1 cells + 20 nM CPT, ATP luminescence, 48 h; Potency, µM (highest dose often 46.2 µM), without a hit: top-dose activity change, negative = growth inhibition, usual class: inhibitors; 12% of 420,000 active; also: potency is read from the fitted curve at half-maximal effect; nearly all actives have a fitted effect of over 55% in size
#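 Chicken DT40 Tdp1-/- cells complemented with human TDP1, 400 cells/well, exposed to compounds plus 20 nM camptothecin for at least 48 h at 37 C; viability read as ATP content by CellTiter-Glo luminescence.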
# IL-1B inflam inh: qHTS for Inhibitors of Inflammasome Signaling: IL-1-beta AlphaLISA Primary Screen; THP-1 LPS/ATP IL-1B secretion, AlphaLISA, 16 h; hits give low values; AID 743279, 2014; 4.7% of 360,000 active; activity change, % at 57.5 µM; in the data active = activity change below about -50%; inconclusive = mostly about -30% to -49%
#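 Secreted IL-1B measured by AlphaLISA bead assay after 16 h compound exposure of THP-1 cells; compounds (final up to 57.5 uM) added 1 h before LPS (250 ng/mL) and ATP (1.25 mM) stimulation; lower signal means less secretion.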
# Active calls of the source: *; i = inactive; ? = inconclusive; . = no result given; ! = a repeat was not active; [ ] = another dose, or the depositor's remark. Unless noted, calls follow the shape of the dose curve; as a rule, active = well fitted curve in the direction sought with a large enough effect; inconclusive = small, poorly fitted or top-dose-only effect, or another doubt; inactive = no such curve, though single readings can be large; an effect the other way counts as inactive or inconclusive. Unless noted, % is scaled to controls: 0 for no effect and ±100 for the full control effect.
SMILES,ELG1 DNA repair,DT40 TDP1 no CPT,HT1080-NT tox,HT1080 IDH1KD tx,DT40 TDP1 CPT,IL-1B inflam inh
O=C(NC1CCCC1)c1cc(=O)[nH]c2ccccc12,28%,-12%,-3%,1%,-5%,-2
Cc1ccc(CN2CCSc3ccc(C(=O)N4CCN(c5ncccn5)CC4)cc32)cc1,?,16µM*,4%[9.24 µM],9%,21µM*,-62*
CNC(=O)C1CCC(Cn2c(=O)[nH]c3ccsc3c2=O)CC1 (stereo not given),.,1%,.,.,-2%,.
CCc1cnc2c(c1SCC(=O)Nc1ccc(C(=O)OC)cc1)c(=O)n(C)c(=O)n2C,.,-19%,.,.,1%,.
Cc1ccc(C)c(N2CCN(C(=O)C3CCC(CNS(=O)(=O)c4ccc(Br)s4)CC3)CC2)c1 (stereo not given),.,5.8µM*,.,.,5.8µM*,.
COc1cc(C)c(NC(=O)COc2cccc3c2OC(C)(C)C3)cc1OC,18µM*,12µM*,-5%,-24%,16µM*,37
Cc1cc(C)c2oc(-c3cccc(NC(=O)COc4ccc([N+](=O)[O-])cc4)c3)nc2c1,.,?,.,.,-19%,.
CC(=O)c1ccc(NC(=O)COC(=O)c2ccccc2N=Nc2ccc(N(C)C)cc2)cc1,-28%,21µM*,-1%,-2%,?,?
CCC1(c2ccc(F)cc2)NC(=O)N(CC(=O)N2CC(=O)Nc3ccccc32)C1=O (stereo not given),-2%,5%,2%,1%,3%,-1
COC(=O)C1=CN(c2ccc(F)cc2)C=C(C(=O)OC)C1c1cccc(Br)c1,-16%,?,14%,-1%,23µM*,?
CC1CCCN(CCCNC(=O)c2cc3c(Cl)nc4ccccc4c3s2)C1 (stereo not given),?,7.3µM*,?,23µM*,10µM*,.
CCOc1ccc(C(C(=O)NC2CCCCC2)N(C(=O)c2csnn2)C2CC2)cc1 (stereo not given),0%,?,-6%,-4%,-10%,0
Nc1nc(N)c2cc(S(=O)(=O)c3cccc(C(F)(F)F)c3)ccc2n1,.,0.92µM*,13µM*,10µM*,3.7µM*,21
Cn1cc(CN2CCCCC2CO)c(-c2ccc(Oc3ccccc3)cc2)n1 (stereo not given),3%,?,-27%,?,?,?
CCOC(=O)[C@H]1[C@H]2COc3ccc(Cl)cc3[C@@H]2N2C(=O)c3cc(Cl)ccc3NC(=O)[C@@]12C,?,?,-21%,-28%,13µM*,-18
COc1ccc(N2CCN(C(=O)COC(=O)c3nc(Cl)ccc3Cl)CC2)cc1,.,-3%,-6%,0%,-13%,4
CC(C)NC(=O)C1(C)CSCC(=O)N1CCCn1ccnc1 (stereo not given),.,3%,11%,5%,15%,18
CCOc1ccc(C(=O)Nc2nc3ccccc3[nH]2)cc1OCC,?,8.2µM*,?,-28%,21µM*,31
CC(=C\C(=O)O)/C(=C/c1ccc(C)o1)C(=O)O,-5%,21µM*,0%,-17%,15µM*,3
CC(=O)Nc1ccc(S(=O)(=O)N2CCN(C(=O)Cc3ccccc3)CC2)cc1,?,?,-11%,0%,12µM*,-19
CCNC(=S)N=Nc1c(O)[nH]c2ccc([N+](=O)[O-])cc12,?,4.1µM*,-27%,5.8µM*,3.3µM*,0
CCN(CC)C(=O)c1ncn(C)c1C(=O)N(CC)CC,13%,-5%,3%,11%,-16%,28
O=C(NCc1cccs1)c1nc2c(nnn2Cc2ccccc2Cl)c(=O)[nH]1,16µM*,2.6µM*,4.6µM*,3.3µM*,4.1µM*,0
Cc1ccc(Cc2c(-c3cccc(Br)c3)nc3c(Cl)cc(C(F)(F)F)cn23)cc1,.,16µM*,5%,-7%,1%,28
CCOC(=O)C1(C)CCN1C(=O)c1cccc(C#N)c1 (stereo not given),.,-1%,10%,26%,?,7
SMILES,ELG1 DNA repair,DT40 TDP1 no CPT,HT1080-NT tox,HT1080 IDH1KD tx,DT40 TDP1 CPT,IL-1B inflam inh
O=S(=O)(c1cccc(F)c1)N1CCN(Cc2ccc3c(c2)OCO3)CC1,0%,-22%,14%,9%,-15%,2
CN(C)S(=O)(=O)c1cccc(C(=O)OCC(=O)c2c(N)n(C)c(=O)n(C)c2=O)c1,0%,-4%,-2%,-12%,12%,37
O=C(Nc1ccn(CCCN2CCC(N3CCOCC3)CC2)c(=O)n1)OCc1ccccc1,.,-10%,-3%,1%,-16%,0
CC(O)(c1cccc(F)c1)c1nc(-c2cccc(C(=O)O)c2)cs1 (stereo not given),.,-1%,9%,0%,-1%,19
O=C(NCC1CCCO1)c1ccc2c(=O)n(CCc3ccccc3)c(=O)[nH]c2c1 (stereo not given),-10%,-14%,13%,4%,2%,8
COc1ccc2c(Cl)c(C(=O)N/N=C/c3ccc4c(c3)OCO4)sc2c1,-24%,?,24%,8%,?,-1
CCOC(=O)c1cccc(NC(=O)CCc2nc(-c3ccc(C)cc3)no2)c1,?,23µM*,-1%,-13%,?,-14
COc1ccc2cc(C(C)C(=O)Nc3cccc(S(=O)(=O)N(C)C)c3)ccc2c1 (stereo not given),?,23µM*,?,-22%,?,-17
CC(=O)Nc1ccc(SC[C@H](Cc2ccccc2)N2CC[C@@H](N)CCC2=O)cc1,.,0.13µM*,.,.,-25%,.
CC(C)C[C@H]1COc2cc(N(C)CCO)ccc2S(=O)(=O)N1,.,-8%,-1%,4%,-12%,9
Cc1ccc2[nH]c(O)c(N=NC(N)=S)c2c1,24%,-3%,13%,13%,?,?
CCn1c(=O)cc(SCC(=O)NCc2ccc(C)o2)c2ccccc21,10%,13µM*,-29%,?,15µM*,38
Cc1cccc(C(=O)Oc2c(Br)cc(Br)cc2/C=N/NC(=O)c2ccncc2)c1,8%,-13%,12%,15%,3%,11
Cc1ccccc1C(=O)NNC(=O)C1CC(=O)N(Cc2ccccc2)C1 (stereo not given),14%,5%,4%,9%,-2%,7
N#Cc1cccc(NC(=O)c2cc(C3CCCCN3S(=O)(=O)c3cccc4cccnc34)on2)c1 (stereo not given),.,18µM*,0%,-9%,?,-1
c1ccc(COc2ccc(OCCCCN3CCCCC3)cc2)cc1,?,21µM*,?,-21%,29µM*,-58*
N#CCC(=O)N/N=C/c1ccc(N2N=C(c3ccccc3)CC2c2ccccc2)cc1 (stereo not given),?,18µM*,?,-20%,23µM*,-7
